Inconclusive results are not listed. The source made the active and inactive calls. Unless noted, the call rests on the fitted dose curve; in most records, active means well fitted curve in the direction sought with a large enough effect in the repeat runs; inconclusive means weak or mixed curves; inactive means no such curve, though single readings can be large; an effect the other way counts as inactive or inconclusive.
Columns and labels:
[1] = qHTS assay to identify small molecule agonists of the estrogen receptor alpha (ER-alpha) signaling pathway in the presence of an antagonist - cell viability counter screen (AID 1259386);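 further: series mostly up to about 92 µM; cells exposed to compounds for 22 h at 37 °C before the viability read; nearly all actives have a fitted effect of over 30% in size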
Summary of the method: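 Viability counter screen using VM7Luc4E2 (full-length ER-alpha, four ERE-luciferase). The cells were treated with compounds alongside ICI-182,780 10.0nM for 22hr, and live-cell protease fluorescence was quantified with CellTiter-Fluor.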

[2] = target: Progesterone receptor (Homo sapiens) (UniProt P06401); test: qHTS assay to identify small molecule agonists of the progesterone receptor (PR) signaling pathway (AID 1346784; calls by dose curve; further: nearly all actives have a fitted effect of over 30% in size)
Progesterone receptor (Homo sapiens), sequence (P06401 whole entry, looked up): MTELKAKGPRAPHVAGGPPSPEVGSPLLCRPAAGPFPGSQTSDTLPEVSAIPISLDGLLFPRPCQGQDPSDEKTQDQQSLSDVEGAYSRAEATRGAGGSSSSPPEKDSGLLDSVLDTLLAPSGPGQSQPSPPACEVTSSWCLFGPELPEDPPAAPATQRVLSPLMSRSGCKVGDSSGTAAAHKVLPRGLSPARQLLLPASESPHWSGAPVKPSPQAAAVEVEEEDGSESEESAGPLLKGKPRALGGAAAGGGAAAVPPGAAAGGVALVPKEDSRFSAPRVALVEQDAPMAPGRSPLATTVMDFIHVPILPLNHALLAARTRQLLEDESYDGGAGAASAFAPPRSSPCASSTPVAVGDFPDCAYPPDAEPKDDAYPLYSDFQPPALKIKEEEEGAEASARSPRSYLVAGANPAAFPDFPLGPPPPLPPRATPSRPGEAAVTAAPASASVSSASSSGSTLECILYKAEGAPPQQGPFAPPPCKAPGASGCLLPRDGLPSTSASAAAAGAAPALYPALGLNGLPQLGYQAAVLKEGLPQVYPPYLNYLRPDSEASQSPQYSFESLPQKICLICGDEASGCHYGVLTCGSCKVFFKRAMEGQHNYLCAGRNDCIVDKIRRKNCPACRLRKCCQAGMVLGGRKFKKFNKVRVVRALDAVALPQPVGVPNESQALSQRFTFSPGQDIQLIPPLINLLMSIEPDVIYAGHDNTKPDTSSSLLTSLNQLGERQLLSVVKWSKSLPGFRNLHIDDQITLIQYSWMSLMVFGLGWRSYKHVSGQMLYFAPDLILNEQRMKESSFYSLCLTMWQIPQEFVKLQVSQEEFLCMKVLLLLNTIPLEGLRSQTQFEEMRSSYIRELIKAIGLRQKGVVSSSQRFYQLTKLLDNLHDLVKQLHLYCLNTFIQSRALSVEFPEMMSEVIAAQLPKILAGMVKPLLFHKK
Summary of the method: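 Fluorescence from LiveBLAzer B/G FRET substrate cleavage (2 hr, RT) reported PR activation in PR-UAS-bla HEK 293T cells treated 16 hr at 37C/5% CO2 with compounds; medium contained 2% charcoal-stripped FBS.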

[3] = target: Progesterone receptor (Homo sapiens) (UniProt P06401); test: qHTS assay to identify small molecule antagonists of the progesterone receptor (PR) signaling pathway (AID 1346795; active means well fitted inhibition curve with a large enough effect in the signal ratio in the repeat runs, not every such curve was filed as active; the % refers to the signal ratio)
Summary of the method: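 Fluorescence intensity measured 2 hr after adding beta-lactamase FRET substrate to PR-UAS-bla HEK293T cells that had been co-treated 16 hr with compound and 1 nM R5020 (final concentration) in 2% charcoal-stripped FBS.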

[4] = qHTS assay to identify small molecule antagonists of the progesterone receptor (PR) signaling pathway - cell viability counter screen (AID 1346798); further: series mostly up to about 92 µM; nearly all actives have a fitted effect of over 50% in size
Summary of the method: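 CellTiter-Glo luminescence; PR-UAS-bla HEK293T, 3,000 cells/well; compound + R5020, 16 hr, 37C/5% CO2; 30 min RT before read.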

[5] = qHTS assay to identify small molecule agonists of the progesterone receptor (PR) signaling pathway - cell viability counter screen (AID 1346799; calls by dose curve; further: nearly all actives have a fitted effect of over 45% in size)
Summary of the method: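 In parallel with the beta-lactamase readout, cytotoxicity toward PR-UAS-bla HEK293T cells was measured by CellTiter-Glo luminescence following 16 hr compound incubation in 2% charcoal-stripped FBS medium.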

[6] = qHTS assay to identify small molecule agonists of the TGF-beta/Smad signaling pathway (AID 1346859; active means well fitted activation curve with a large enough effect in the signal ratio in the repeat runs, not every such curve was filed as active; the % refers to the signal ratio; further: series mostly up to about 77 µM)
Summary of the method: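 After overnight seeding, SBE-bla HEK 293T cells are dosed with compounds in DMSO and kept 5 hr at 37 C, 5% CO2. LiveBLAzer-type FRET substrate is then applied for 2 hr at room temperature.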

[7] = target: Thyrotropin-releasing hormone receptor (Homo sapiens) (UniProt P34981); test: qHTS assay to identify small molecule antagonists of the thyrotropin-releasing hormone receptor (TRHR) signaling pathway (AID 1346877; active means well fitted inhibition curve with a large enough effect in the repeat runs, not every such curve was filed as active; further: series mostly up to about 51 µM)
Thyrotropin-releasing hormone receptor (Homo sapiens), sequence (P34981 whole entry, looked up): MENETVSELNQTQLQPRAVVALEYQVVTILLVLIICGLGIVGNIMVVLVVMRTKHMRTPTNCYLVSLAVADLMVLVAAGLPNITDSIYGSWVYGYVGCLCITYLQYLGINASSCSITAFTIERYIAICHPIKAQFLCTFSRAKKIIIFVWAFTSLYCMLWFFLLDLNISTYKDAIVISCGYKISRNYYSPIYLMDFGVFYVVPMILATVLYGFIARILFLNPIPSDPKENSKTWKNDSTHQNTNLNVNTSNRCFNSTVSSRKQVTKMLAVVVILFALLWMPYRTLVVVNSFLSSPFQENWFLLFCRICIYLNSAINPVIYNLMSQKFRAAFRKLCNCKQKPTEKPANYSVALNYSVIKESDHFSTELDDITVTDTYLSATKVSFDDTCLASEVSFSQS
Summary of the method: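 Following an 18 h incubation at 37 °C and a 2 h calcium dye load, TRHR-HEK293 cells were exposed to compound (5 min, room temperature) and challenged with TRH, 1 nM final.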

[8] = target: Thyrotropin-releasing hormone receptor (Homo sapiens) (UniProt P34981); test: qHTS assay to identify small molecule agonists of the thyrotropin-releasing hormone receptor (TRHR) signaling pathway (AID 1346891; calls by dose curve;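 further: HEK293 cells expressing TRHR with calcium dye readout; series mostly up to about 58 µM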)
Summary of the method: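 Compounds were tested as agonists at 15 concentrations, in triplicate, on TRHR-Hek293 cells; calcium-sensitive dye fluorescence was recorded for 3 min following addition.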

[9] = Human pregnane X receptor (PXR) small molecule agonists, qHTS cell viability counter screen (AID 1346977); further: nearly all actives have a fitted effect of over 50% in size
Summary of the method: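 Viability counter screen: CellTiter-Fluor signal in PXR-Luc HepG2 cells, 24hr compound exposure, 37C, 5% CO2.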

[10] = Caspase-3/7 induction in CHO-K1 cells by small molecules, qHTS cell viability counter screen (AID 1346979); further: nearly all actives have a fitted effect of over 35% in size
Summary of the method: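 Viability readout by fluorescence (CellTiter-Fluor) on wild-type CHO-K1 cells exposed for 16hr at 37C and 5% CO2 to compounds delivered in DMSO; reagent incubated 1hr before reading.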

[11] = Caspase-3/7 induction in CHO-K1 cells by small molecules, qHTS assay (AID 1346980); further: nearly all actives have a fitted effect of over 15% in size
Summary of the method: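 Luminescent Caspase-Glo 3/7 read (30min, room temperature) quantified apoptosis induction. Cells were wild-type CHO-K1, treated with compound for 17hr at 37 C and 5% CO2.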

[12] = Caspase-3/7 induction in HepG2 cells by small molecules, qHTS cell viability counter screen (AID 1346981); further: series mostly up to about 92 µM; nearly all actives have a fitted effect of over 30% in size
Summary of the method: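 Viability determined by CellTiter-Fluor fluorescence in HepG2 wells also used for the luminescent Caspase-Glo 3/7 read. Compounds were present for 16 hr at 37 C, 5% CO2 before reagent addition.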

[13] = target: Nuclear receptor subfamily 1 group I member 2 (Homo sapiens) (UniProt O75469); test: Human pregnane X receptor (PXR) small molecule agonists, qHTS assay (AID 1346982); further: nearly all actives have a fitted effect of over 35% in size; further: potency means the concentration at half of the fitted maximal effect
Nuclear receptor subfamily 1 group I member 2 (Homo sapiens), sequence (O75469 whole entry, looked up): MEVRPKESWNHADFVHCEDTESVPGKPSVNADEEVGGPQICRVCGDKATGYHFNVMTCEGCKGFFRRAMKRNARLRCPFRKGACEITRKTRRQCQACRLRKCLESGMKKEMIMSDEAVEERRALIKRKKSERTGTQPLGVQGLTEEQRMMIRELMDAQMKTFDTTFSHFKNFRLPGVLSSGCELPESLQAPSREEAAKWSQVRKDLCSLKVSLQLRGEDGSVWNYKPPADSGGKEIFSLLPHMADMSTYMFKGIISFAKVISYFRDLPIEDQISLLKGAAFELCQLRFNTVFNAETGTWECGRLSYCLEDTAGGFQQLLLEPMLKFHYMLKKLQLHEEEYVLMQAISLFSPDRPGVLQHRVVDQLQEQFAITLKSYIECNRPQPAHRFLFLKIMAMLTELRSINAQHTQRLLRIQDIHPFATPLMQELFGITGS
Summary of the method: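 Compound-induced hPXR transactivation of a CYP3A4 luciferase reporter was scored in HepG2 PXR-Luc cells over 24 hr at 37 C, 5% CO2, by luminescence.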

[14] = qHTS assay to identify small molecule antagonists of the TGF-beta/Smad signaling pathway - cell viability counter screen (AID 1346824); further: nearly all actives have a fitted effect of over 50% in size
Summary of the method: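 Cytotoxicity counter-screen run in the same wells as the beta-lactamase Smad reporter read: CellTiter-Glo luminescence after 30 min at room temperature. HEK 293T SBE-bla cells had 5 hr compound exposure at 37 C with TGF-beta1 (0.25 ng/mL stock).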

[15] = qHTS assay to identify small molecule agonists of the TGF-beta/Smad signaling pathway - cell viability counter screen (AID 1346829); further: top concentration of the series differs between compounds; nearly all actives have a fitted effect of over 45% in size
Summary of the method: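 HEK 293T SBE-bla line, 5 hr compound exposure at 37 C, multiplexed CellTiter-Glo viability read by luminescence.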

[16] = Caspase-3/7 induction in HepG2 cells by small molecules, qHTS assay (AID 1346978); further: nearly all actives have a fitted effect of over 15% in size
Summary of the method: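 Caspase-3/7 induction was measured by Caspase-Glo 3/7 luminescence (30 min, room temperature) after a 17 hr compound exposure of wild-type HepG2 cells seeded at 2,000 per well and pre-incubated 5 hr.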

[17] = qHTS assay to identify small molecule agonists or antagonists of the thyroid stimulating hormone receptor (TSHR) signaling pathway - wild type cell line counter screen (AID 1259384; calls by dose curve)
Summary of the method: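 Counter screen in untransfected Hek293: compounds (15-point titration, triplicate) plus phosphodiesterase inhibitor Ro20-1724 added after 18 h plating; 30 min RT. Intracellular cAMP via competitive d2/cryptate immunoassay, 1 h incubation.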

[18] = target: Thyrotropin receptor (Homo sapiens) (UniProt P16473); test: qHTS assay to identify small molecule antagonists of the thyroid stimulating hormone receptor (TSHR) signaling pathway (AID 1259385; calls by dose curve; further: nearly all actives have a fitted effect of over 20% in size)
Thyrotropin receptor (Homo sapiens), sequence (P16473 whole entry, looked up): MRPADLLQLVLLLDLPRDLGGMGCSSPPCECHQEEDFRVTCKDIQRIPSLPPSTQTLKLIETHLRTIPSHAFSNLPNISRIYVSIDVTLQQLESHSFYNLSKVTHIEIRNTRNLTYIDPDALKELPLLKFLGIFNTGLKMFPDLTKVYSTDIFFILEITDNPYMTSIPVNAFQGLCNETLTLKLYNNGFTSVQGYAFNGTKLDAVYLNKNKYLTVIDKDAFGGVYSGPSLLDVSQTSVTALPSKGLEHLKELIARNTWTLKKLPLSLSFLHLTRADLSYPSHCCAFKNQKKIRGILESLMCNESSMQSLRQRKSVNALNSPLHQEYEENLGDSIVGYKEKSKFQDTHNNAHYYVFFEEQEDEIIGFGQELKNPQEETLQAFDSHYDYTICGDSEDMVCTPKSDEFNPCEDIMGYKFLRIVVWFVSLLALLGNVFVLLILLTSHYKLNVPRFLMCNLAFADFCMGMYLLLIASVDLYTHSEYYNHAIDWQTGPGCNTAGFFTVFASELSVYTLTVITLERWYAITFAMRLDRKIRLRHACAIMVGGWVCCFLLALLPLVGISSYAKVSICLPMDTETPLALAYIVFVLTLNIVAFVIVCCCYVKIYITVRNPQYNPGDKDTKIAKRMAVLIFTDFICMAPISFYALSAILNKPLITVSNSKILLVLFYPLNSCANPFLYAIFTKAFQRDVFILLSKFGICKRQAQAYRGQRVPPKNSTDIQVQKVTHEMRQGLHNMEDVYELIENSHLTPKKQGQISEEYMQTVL
Summary of the method: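 Antagonist mode: compound-treated TSHR-expressing HEK293 cells were stimulated with 1.5 ng/mL TSH (final) in presence of Ro20-1724 for 30 min at RT. HTRF cAMP detection after 1 h; each compound tested at 15 concentrations, triplicate.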

[19] = target: Nuclear receptor subfamily 1 group I member 2 (Rattus norvegicus) (UniProt Q9R1A7); test: Rat pregnane X receptor (rPXR) activation by small molecules, qHTS assay (AID 1346983); details: rPXR luciferase reporter cells, One-Glo luminescence, 24 h; max activation: active compounds read high; further: nearly all actives have a fitted effect of over 20% in size
Nuclear receptor subfamily 1 group I member 2 (Rattus norvegicus), sequence (Q9R1A7 whole entry, looked up): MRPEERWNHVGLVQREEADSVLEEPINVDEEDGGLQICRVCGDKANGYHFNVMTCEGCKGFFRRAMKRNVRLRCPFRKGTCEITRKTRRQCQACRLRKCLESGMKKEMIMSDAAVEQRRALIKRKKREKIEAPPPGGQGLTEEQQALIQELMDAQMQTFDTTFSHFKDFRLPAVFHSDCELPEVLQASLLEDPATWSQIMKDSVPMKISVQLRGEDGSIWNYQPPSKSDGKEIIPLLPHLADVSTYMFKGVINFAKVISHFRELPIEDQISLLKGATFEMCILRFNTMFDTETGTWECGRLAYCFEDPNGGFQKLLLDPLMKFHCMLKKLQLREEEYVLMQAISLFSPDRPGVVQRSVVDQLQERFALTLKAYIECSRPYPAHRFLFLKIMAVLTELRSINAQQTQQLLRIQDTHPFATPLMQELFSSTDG
Summary of the method: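 Luminescent readout (One-Glo luciferase, 30 min room temperature) followed 24 hr compound treatment at 37 C of rPXR cells plated 2,000 per well and preincubated 5hr; qHTS format with compounds delivered in DMSO.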
On the % scale 0 is the no-effect control and ±100 the full control effect.

CC(=O)c1c(C)cc(C(C)(C)C)cc1C
inactive: outcome [1] | Potency [2] | Potency [3] | outcome [4] | Potency [5] | outcome [6] | outcome [7] | Potency [8] | outcome [9] | Potency [10] | outcome [11] | outcome [12] | Potency [13]

CC[N+](C)(CC)CC
inactive: outcome [1] | Potency [2] | Potency [3] | outcome [4] | Potency [5] | outcome [14] | outcome [15] | outcome [6] | outcome [7] | Potency [8] | outcome [9] | outcome [16] | Potency [10] | outcome [11] | outcome [12] | Potency [13]

Cc1nnc(C(=O)NC(C)(C)c2nc(C(=O)NCc3ccc(F)cc3)c(O)c(=O)n2C)o1
inactive: outcome [17] | outcome [18] | Potency [2] | outcome [4] | Potency [5] | outcome [14] | outcome [15] | outcome [7] | Potency [8] | outcome [9] | outcome [16] | Potency [10] | outcome [11] | outcome [12] | Potency [13]

CCCCCCCCS(=O)(=O)O
inactive: outcome [17] | outcome [1] | Potency [2] | outcome [4] | Potency [5] | outcome [15] | outcome [6] | outcome [7] | Potency [8] | outcome [9] | outcome [16] | Potency [10] | outcome [11] | outcome [12] | Potency [13]

CCOc1ccccc1OCCN[C@H](C)Cc1ccc(OC)c(S(N)(=O)=O)c1
active: Potency [13] 26.6 µM
inactive: outcome [17] | outcome [1] | Potency [2] | outcome [4] | Potency [5] | outcome [14] | outcome [15] | outcome [6] | outcome [7] | Potency [8] | outcome [9] | outcome [16] | Potency [10] | outcome [11] | outcome [12] | max activation [19] -6.48%

CCCOc1ccc(C(=O)OCCN(CC)CC)cc1N
inactive: outcome [17] | outcome [18] | Potency [2] | Potency [3] | outcome [4] | outcome [14] | outcome [15] | outcome [6] | outcome [7] | Potency [8] | outcome [9] | outcome [16] | Potency [10] | outcome [11] | outcome [12] | Potency [13]

C=C(C)C(=O)OCCOC1CC2CC1C1C=CCC21 (stereo not given)
inactive: outcome [17] | outcome [1] | Potency [2] | Potency [3] | outcome [4] | Potency [5] | outcome [15] | outcome [6] | outcome [7] | Potency [8] | outcome [9] | outcome [16] | Potency [10] | outcome [11] | outcome [12]

Cc1ccc(O)c(C(=O)c2ccccc2)c1
inactive: outcome [17] | outcome [1] | Potency [2] | Potency [3] | outcome [4] | Potency [5] | outcome [14] | outcome [6] | outcome [7] | Potency [8] | outcome [9] | outcome [16] | Potency [10] | outcome [11] | outcome [12]

COc1cc(C(=O)NC2CCCNC2)cc(OC)c1OC (stereo not given)
inactive: outcome [18] | outcome [1] | Potency [2] | Potency [3] | outcome [4] | outcome [14] | outcome [6] | outcome [9] | Potency [10] | outcome [11] | outcome [12] | Potency [13]

CCc1ncc(C)[nH]1
inactive: outcome [18] | outcome [1] | Potency [2] | Potency [3] | outcome [4] | Potency [5] | outcome [14] | outcome [15] | outcome [7] | Potency [8] | outcome [9] | outcome [16] | Potency [10] | outcome [11] | outcome [12] | Potency [13]

CCCCCCCCCCCCCCCC/C=C/C1CC(=O)OC1=O (stereo not given)
inactive: outcome [17] | outcome [1] | Potency [2] | outcome [4] | Potency [5] | outcome [15] | outcome [6] | outcome [9] | outcome [16] | Potency [10] | outcome [11] | outcome [12] | Potency [13]

CCO/C=C1\N=C(c2ccccc2)OC1=O
inactive: outcome [17] | outcome [1] | Potency [2] | Potency [3] | outcome [4] | Potency [5] | outcome [14] | outcome [15] | outcome [6] | outcome [9] | outcome [16] | Potency [10] | outcome [11] | outcome [12] | Potency [13]

N=C(N)N1CCc2ccccc2C1
inactive: activity change, negative = inhibition [18] 0.0098% [at 8.39 µM] | activity change, negative = inhibition [3] 5.13% [at 8.39 µM] | activity change, negative = cytotoxicity [4] 3.01% [at 8.39 µM] | activity change, negative = cytotoxicity [5] 0.346% [at 8.39 µM] | viability change, negative = cytotoxic [14] -7.19% [at 6.97 µM] | activity change, negative = cytotoxicity [15] -4.14% [at 6.97 µM] | activation [6] -1.64% [at 6.97 µM] | activity, negative = inhibition [7] 4% [at 4.65 µM] | activation [8] 0.0364% [at 5.23 µM] | activity change, negative = cytotoxicity [9] 4.15% [at 8.39 µM] | caspase activation [16] -1.31% [at 8.39 µM] | activity change, negative = cytotoxicity [10] 6.67% [at 8.39 µM] | caspase-3/7 activation [11] -0.384% [at 8.39 µM] | activity change, negative = cytotoxicity [12] 3.77% [at 8.39 µM] | activation [13] -6.7% [at 8.39 µM] | max activation [19] -0.056%

O=c1c(O)c(O)c1=O
inactive: outcome [17] | outcome [18] | outcome [1] | outcome [4] | Potency [5] | outcome [14] | outcome [15] | outcome [6] | outcome [9] | Potency [10] | outcome [11] | outcome [12] | Potency [13]

CNCCc1ccccn1
inactive: outcome [18] | outcome [1] | Potency [2] | outcome [4] | Potency [5] | outcome [14] | outcome [15] | outcome [6] | outcome [7] | Potency [8] | outcome [9] | outcome [16] | Potency [10] | outcome [11] | outcome [12] | Potency [13] | max activation [19] -1.65%

CC(C)(Sc1cc(C(C)(C)C)c(O)c(C(C)(C)C)c1)Sc1cc(C(C)(C)C)c(O)c(C(C)(C)C)c1
inactive: outcome [17] | outcome [18] | Potency [2] | Potency [3] | outcome [4] | outcome [14] | outcome [15] | outcome [6] | outcome [7] | Potency [8] | outcome [9] | outcome [16] | Potency [10] | outcome [11] | outcome [12] | max activation [19] -1.55%

CC1(C)CC(N)CC(C)(C)N1
inactive: outcome [17] | Potency [2] | outcome [4] | Potency [5] | outcome [14] | outcome [15] | outcome [6] | outcome [7] | Potency [8] | outcome [9] | outcome [16] | Potency [10] | outcome [11] | outcome [12] | Potency [13]

CCCc1ncc(C(=O)O)s1
inactive: outcome [1] | Potency [2] | Potency [3] | outcome [4] | Potency [5] | outcome [15] | outcome [6] | outcome [7] | Potency [8] | outcome [9] | outcome [16] | Potency [10] | outcome [11] | outcome [12] | Potency [13]
